Data as given in the OligoGym collection.

molecular target: PLS1; test: pooled miR-30 sensor sort-seq; sequence = guide strand; conditions: shRNA
Further: reference of the scale not given here.

| Sequence | sensor-assay potency score (higher = more potent) |
| --- | --- |
| TATCTTTGCTTTTTAATTCTTG | -0.576 |
| TAAATTTTCAGAAATAGTGAAT | -0.578 |
| TTGTAGTTCTTCAAGCTCCTCC | 0.438 |

molecular target: PLTP; test: as above; conditions: shRNA

| Sequence | sensor-assay potency score (higher = more potent) |
| --- | --- |
| ACATTGGACACTTTCATCCGTC | 0.0628 |
| TTAAATTGGGTACAGCTTCAAA | -1.22 |
| TTGAGCAGGACCGTCCCTGCGT | -0.0816 |
| TTGGAATAGATTCGGAACCTGC | -0.704 |
| TACACCTTCAAGAACCAGTAGA | -0.191 |
| TACAGCTTCAAATCCCGTCTTC | -0.171 |
| TCATACACCTTCTTGAAGGTTC | -0.197 |
| TTGAAGCATCAGCTCCTGCTGT | 0.293 |
| TTCTTCTCAATCACCTCTCGCA | -0.149 |
| TCATACACCTTCAAGAACCAGT | 0.217 |
| TTGGACACTTTCATCCGTCCAG | -0.0718 |
| ATAGATTCGGAACCTGCGCAGG | -1.18 |

molecular target: PLXNA3; test: as above; conditions: shRNA

| Sequence | sensor-assay potency score (higher = more potent) |
| --- | --- |
| TACAAGGACAGCGTGTCTGAGG | -0.523 |
| TAGTCTATGAGCAGCAGCTTGT | -0.951 |
| TAGTAGGTAAAGGAGGAGCGGT | -1.08 |
| ATCTCGGAGACCATCTTGCTGC | -1.06 |
| TGTCTTGTAGTCGATCTGCTGA | -0.0226 |
| TTGTTGATGTTGTCCACGGGGG | -0.257 |
| ATGTCGAACACGAACTGCGGGT | -1.37 |
| TTGTAGTCGATCTGCTGACGGA | -0.986 |
| TTGTGTGTCCGAGACAGTGAGC | -0.941 |
| TCACACTCGATCTTGGTGGTGA | 0.265 |
| TAGATCTCGGAGACCATCTTGC | -0.165 |
| TAGAACTCTGAGTCTCCCGCGC | -0.24 |

molecular target: PM20D1; test: as above; conditions: shRNA

| Sequence | sensor-assay potency score (higher = more potent) |
| --- | --- |
| TGACATTGAACTTGACCCCTGC | 0.0724 |
| TTGGATAGTGAACAGGTGGCTA | -0.715 |
| TTGTCGTCCAGTGTGCCCCGAC | -0.594 |
| TTTCTCTCCATAAACCTGCTTA | 0.0874 |
| TTTCTCGTTGACTCCATGGATG | -0.946 |
| TTGGACTGAGATTTTCTCGTTG | 0.297 |
| TTTATGAATGTATTTTCCGAAC | -1.32 |
| AATACAGTCACCACTGTCCCGC | -0.75 |
| TACATTTGTTAAGTCAAGCCTG | 0.298 |
| ATGACATTGAACTTGACCCCTG | -0.759 |
| TTGAATATGGTGAGTGCCGTGG | -0.197 |
| TTGGACTGTCTGTCCAGGGTGA | 0.135 |
